Test results from PubChem BioAssay (EPA / NIEHS).
Results filed as inconclusive are left out. Calls of active or inactive are those of the source. The calls were made as follows: active = hit-call score of the fitted dose curve at least 0.9, where 1 is the maximum; inconclusive = response in the unintended direction; inactive = score below 0.9.

system: not listed separately; experiment: ACEA_AR_antagonist_AUC_viability: ACEA Biosciences xCELLigence Real-Time Cell Analysis on Androgen Receptor Antagonism for Viability (AID 2283776);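 also: area under impedance growth curve at 80 h after dosing as viability; hits lower the growth signal relative to DMSO meaning cytotoxicity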
Method in brief: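 22Rv1 human prostate cancer cells were seeded on electrode plates, monitored overnight, then exposed to eight 1:4 dilutions from 100 uM final. Impedance-based growth kinetics at 80 h gave an AUC viability endpoint normalized to DMSO.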

SMILES	outcome	AC50
CC(C)(CO)CO	inactive	–
CCCCOCCOCCOCCO	inactive	–
CCC(C)(C)C1CCC(=O)CC1	inactive	–
COc1cc(OC)c2ccc(=O)oc2c1	–	0.25 µM (active)
CC1=CCC(C(C)(C)O)CC1 (configuration not stated)	inactive	–
CCCCCCCCCCOC(=O)c1ccccc1C(=O)OCCCCCCCC	inactive	–
CCCCC(CC)COCCO (configuration not stated)	inactive	–
CCCCCC(=O)O[C@]1(C(C)=O)CC[C@H]2[C@@H]3CCC4=CC(=O)CC[C@]4(C)[C@H]3CC[C@@]21C	–	0.416 µM (active)
CC(CCO)CC(C)(C)C (configuration not stated)	inactive	–
CC1COC(=O)O1 (configuration not stated)	inactive	–

system: not listed separately; experiment: ACEA_ER_AUC_viability: ACEA Biosciences xCELLigence Real-Time Cell Analysis on Estrogen Receptor Agonism for Viability (AID 2283782);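 also: continuous compound exposure with impedance area under curve over 80 h; hit means loss of impedance signal meaning reduced cell growth or viability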
Method in brief: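 T47D cells preconditioned in phenol red-free RPMI with charcoal-stripped FBS, then dosed with 8-point 1:4 series from 100 uM (up to 0.5% DMSO). Impedance monitored up to ~80 h; area-under-curve loss versus DMSO taken as viability.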

SMILES	outcome	AC50
Brc1cc(Br)cc(Br)c1	inactive	–
CCOC(=O)CC1(C)OCC(C)O1 (configuration not stated)	inactive	–
c1ccc(-c2nn[nH]n2)cc1	inactive	–
CC(=O)c1ccc(C)cc1	inactive	–
CC(C)(CO)CO	inactive	–
CCCC1CCC(=O)CC1	inactive	–
CCCCC/C=C\C=C\C(=O)OCC	–	80.8 µM (active)
C=C(C)C(=O)OCCC[Si](OC)(OC)OC	inactive	–
C=CC(C)(CCC=C(C)C)OC(=O)CC (configuration not stated)	–	50 µM (active)
CC(CO)c1ccccc1 (configuration not stated)	inactive	–
CCCCCc1cccc(=O)o1	inactive	–
CCCCCCC(O)CCOC(C)=O (configuration not stated)	inactive	–
CC(C)(O)CCc1ccccc1	inactive	–
CCCCC1CCCCC(=O)O1 (configuration not stated)	inactive	–
Cc1cc(O)c(C)c(C)c1O	–	76.1 µM (active)
CC/C=C/CCCCCCCCCCOC(C)=O	inactive	–

SMILES	outcome	AC50
NC(=O)c1c(Cl)cccc1Cl	inactive	–
CC/C=C\CCOC(=O)C(C)C	inactive	–
C=C(C)CCCC(C)CCO (configuration not stated)	–	50 µM (active)
CCO[Si](CC)(OCC)OCC	inactive	–
CC(C)(O)C(=O)c1ccc(OCCO)cc1	inactive	–
O=C1CCC(=O)N1	–	50 µM (active)
O=S1(=O)CC(Cl)(Cl)C(Cl)(Cl)C1	–	1.42 µM (active)
O=C(O)c1cc(C(=O)O)c(C(=O)O)cc1C(=O)O	inactive	–
C[Si]1(C)N[Si](C)(C)N[Si](C)(C)N1	inactive	–
Cc1cc(N)n(-c2ccccc2)n1	inactive	–
CCCCC(CC)COCCO (configuration not stated)	inactive	–
CC1(C)CC(N)CC(C)(CN)C1 (configuration not stated)	inactive	–
CC(C)OB(OC(C)C)OC(C)C	inactive	–
CCCCCC(=O)O[C@]1(C(C)=O)CC[C@H]2[C@@H]3CCC4=CC(=O)CC[C@]4(C)[C@H]3CC[C@@]21C	–	49.8 µM (active)
CC(CCO)CC(C)(C)C (configuration not stated)	inactive	–
CC1COC(=O)O1 (configuration not stated)	inactive	–

target: AR (gene 367) (UniProt P10275); experiment: ACEA_AR_agonist_80hr: ACEA Biosciences xCELLigence Real-Time Cell Analysis on Androgen Receptor Agonism for Proliferation (AID 2283783);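 also: hits increase impedance growth signal above DMSO baseline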
Sequence (P10275 whole entry, looked up): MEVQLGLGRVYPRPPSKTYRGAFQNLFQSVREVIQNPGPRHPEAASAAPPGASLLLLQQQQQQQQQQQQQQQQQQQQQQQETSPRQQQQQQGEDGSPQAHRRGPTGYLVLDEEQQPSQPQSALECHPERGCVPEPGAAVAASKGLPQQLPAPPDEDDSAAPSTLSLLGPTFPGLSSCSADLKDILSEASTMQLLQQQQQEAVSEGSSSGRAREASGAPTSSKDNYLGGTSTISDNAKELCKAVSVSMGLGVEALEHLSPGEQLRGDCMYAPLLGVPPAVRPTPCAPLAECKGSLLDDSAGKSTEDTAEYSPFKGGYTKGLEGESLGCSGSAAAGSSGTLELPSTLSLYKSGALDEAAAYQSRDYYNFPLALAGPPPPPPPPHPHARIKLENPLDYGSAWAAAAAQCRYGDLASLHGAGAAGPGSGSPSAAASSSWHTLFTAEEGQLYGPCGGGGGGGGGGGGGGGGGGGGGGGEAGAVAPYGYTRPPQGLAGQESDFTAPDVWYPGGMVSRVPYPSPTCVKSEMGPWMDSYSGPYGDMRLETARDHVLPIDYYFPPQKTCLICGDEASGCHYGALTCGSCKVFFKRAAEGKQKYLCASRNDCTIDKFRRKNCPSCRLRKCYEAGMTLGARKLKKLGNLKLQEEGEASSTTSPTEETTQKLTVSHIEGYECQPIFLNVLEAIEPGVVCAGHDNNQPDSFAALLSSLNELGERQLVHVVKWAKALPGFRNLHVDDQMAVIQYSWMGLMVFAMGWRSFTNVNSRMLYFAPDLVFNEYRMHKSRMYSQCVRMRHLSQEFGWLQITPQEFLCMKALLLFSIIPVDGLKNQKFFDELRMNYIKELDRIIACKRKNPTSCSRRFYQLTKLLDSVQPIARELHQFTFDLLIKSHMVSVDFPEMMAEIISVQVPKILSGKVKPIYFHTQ
Method in brief: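 Proliferation of 22Rv1 prostate cancer cells tracked by electrical impedance, endpoint taken at 80 hours after dosing. Eight-point 1:4 dilutions from 100 uM maximum final, duplicate; testosterone and MG132 as positive controls, assay media as negative.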

SMILES	outcome
CC(C)(CO)CO	inactive
CCC(C)(C)C1CCC(=O)CC1	inactive
CC1COC(=O)O1 (configuration not stated)	inactive

target: AR (gene 367) (UniProt P10275); experiment: ACEA_AR_antagonist_80hr: ACEA Biosciences xCELLigence Real-Time Cell Analysis on Androgen Receptor Antagonism for Proliferation (AID 2283787);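 also: hits lower the impedance growth signal relative to DMSO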
Method in brief: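 22Rv1 cells in assay medium, growth tracked by electrical impedance; compounds eight-point 1:4 dilutions from 100 uM final, duplicate plates. Endpoint at 80 h; loss of signal versus DMSO.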

SMILES	outcome	AC50
CC(C)(CO)CO	inactive	–
CCC(C)(C)C1CCC(=O)CC1	inactive	–
COc1cc(OC)c2ccc(=O)oc2c1	–	3.3 µM (active)
CC1=CCC(C(C)(C)O)CC1 (configuration not stated)	–	7.98 µM (active)
CCCCCCCCCCOC(=O)c1ccccc1C(=O)OCCCCCCCC	inactive	–
CC(CCO)CC(C)(C)C (configuration not stated)	inactive	–
CC1COC(=O)O1 (configuration not stated)	inactive	–
